Assay outcomes from PubChem.
TIM10 inh: growth inhibitors of isogenic TIM10 control yeast, primary screen, counter-screen for tim10-1 yeast inhibitor project, luminescence, uHTS. S. cerevisiae TIM10 strain growth, BacTiter-Glo luminescence, 24 h. inhibition, % at 10 µM. actives 1.4% (n = 330,000). AID 463195, 2010;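 active means inhibition of 40% or more at the single tested concentration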;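 further: wild-type TIM10 isogenic control strain grown at permissive 25 °C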
tim23-1 inh: growth inhibitors of tim23-1 mutant yeast, primary screen, luminescence, uHTS. inhibition, % at 20 µM. actives 1.3% (n = 330,000). S. cerevisiae tim23-1 growth, BacTiter-Glo luminescence, 24 h;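 active means growth inhibition of the mutant yeast at or above 50%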;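 further: temperature-sensitive mutant grown at 25 °C; plate controls were DMSO-treated mutant yeast for no effect and medium wells lacking yeast for full effect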
V-ATPase pH: regulators of yeast V-ATPase proton pumping, primary screen, pHLuorin cytosolic pH fluorescence; AID 504577, 2011; actives 0.37% (n = 350,000); response, % at 10 µM; S. cerevisiae; in the data active means response mostly above about 7.3%, no sharp cut-off; inactive means mostly below about 5.4%; further: actives read high
tim10-1 inh: growth inhibitors of tim10-1 mutant yeast, primary screen, luminescence, uHTS; S. cerevisiae tim10-1 ts strain growth, BacTiter-Glo, 24 h; inhibition, % at 20 µM; actives 2.2% (n = 330,000);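 active means inhibition of at least 40%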;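 further: mutant grown at 25 °C; 0% = DMSO wells with yeast and 100% = wells holding no yeast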
SKKanGAS inh: S. pyogenes SKKanGAS growth inhibitors in kanamycin, primary screen, streptokinase expression inhibitor project, SKKanGAS strain, BacTiter-Glo luminescence | 6 h | inhibition, % at 7.5 µM | actives 1.3% (n = 300,000) | AID 1662, 2009;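 active means mean replicate score, as percent of positive control median, at least 50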;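 further: strain carries kanamycin resistance gene driven by streptokinase promoter and grows in 40 µg/ml kanamycin; loss of luminescence reflects streptokinase promoter inhibition or plain growth inhibition; 0% = median of DMSO wells and 100% = positive control at its reference dose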
PfHsp90 yeast 2: growth inhibition of PfHsp90-expressing yeast, primary screen, antimalarial PfHsp90 inhibitor project, S. cerevisiae, BacTiter-Glo luminescence, single point, set 2 | BacTiter-Glo ATP, 48 h; yeast lacking PDR1 and PDR3 efflux regulators | inhibition, % at 9.4 µM | actives 0.32% (n = 310,000) | AID 504621, 2011;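 active means every replicate shows inhibition above about 80%, whatever the replicate mean, limit read from the data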;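 further: 0% = DMSO neutral controls and 100% = 20 µM radicicol positive controls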
tim10-1 confirm: growth inhibitors of tim10-1 mutant yeast, confirmation, single concentration, luminescence, S. cerevisiae | inhibition, % at 20 µM | actives 56% (n = 7,400) | shares compounds with tim10-1 inh | S. cerevisiae tim10-1 ts strain growth, BacTiter-Glo, 24 h | AID 463213, 2010;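 active means inhibition of yeast growth at or above a set limit in either of two repeat tests at 20 µM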;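 further: tim10-1 mutant grown at permissive 25 °C to find synthetic lethal compounds; 0% = DMSO yeast wells and 100% = medium wells without yeast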
tim10 confirm: growth inhibitors of wild-type TIM10 yeast, confirmation, counter-screen for tim10-1 synthetic lethality project, single concentration, luminescence, S. cerevisiae | shares compounds with TIM10 inh | S. cerevisiae tim10 strain growth, BacTiter-Glo luminescence, 24 h | inhibition, % at 10 µM | actives 63% (n = 4,600);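 active means inhibition of yeast growth at or above a set limit in either of two replicates at 10 µM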;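 further: this counterscreen used the strain with wild-type TIM10; 0% = yeast with DMSO and 100% = medium wells lacking yeast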
Starred values were filed as active, the others as inactive. This is a sample that favours compounds with a hit; in the whole collection about 4.6% have one here.

CC(=O)Nc1ccc(S(=O)(=O)N2CCSC2c2ccc(Cl)cc2)cc1 (stereo not drawn) was read as TIM10 inh 40.2*, tim23-1 inh 47.2, V-ATPase pH 6.3, tim10-1 inh 52.8*, SKKanGAS inh 2.0, PfHsp90 yeast 2 22.9, tim10-1 confirm 38.7* and tim10 confirm -25.1.
S=C(NCCSCc1ccc(Cl)cc1Cl)Nc1ccccc1 was read as TIM10 inh 59.3*, tim23-1 inh 0.1, V-ATPase pH 3.4, tim10-1 inh 47.6*, SKKanGAS inh 56.3*, PfHsp90 yeast 2 -20.5, tim10-1 confirm 45.2* and tim10 confirm 52.9*.
For COc1cc(/C=C(\C#N)c2nc3ccccc3o2)ccc1O the results were TIM10 inh -19.7, tim23-1 inh 41.3, V-ATPase pH -6.0, tim10-1 inh 13.6, SKKanGAS inh 11.2 and PfHsp90 yeast 2 10.9.
O=C(COc1ccccc1[N+](=O)[O-])N1CCN(c2ccccn2)CC1 was read as TIM10 inh 6.2, tim23-1 inh 15.0, V-ATPase pH 0.4, tim10-1 inh 15.4 and SKKanGAS inh -3.7.
CCOC(=O)/C(=C/c1c(C)n(C)c2ccc([N+](=O)[O-])cc12)C(C)=O was read as TIM10 inh 53.6*, tim23-1 inh 48.5, V-ATPase pH -1.6, tim10-1 inh 58.2*, SKKanGAS inh -1.9, PfHsp90 yeast 2 9.9, tim10-1 confirm 37.2* and tim10 confirm 40.2*.
For Cc1ccc(N(CC(=O)Nc2cccc(C)c2)S(=O)(=O)c2cccc3nonc23)cc1 the results were TIM10 inh 44.2*, tim23-1 inh 18.5, V-ATPase pH -3.4, tim10-1 inh 42.3*, SKKanGAS inh 8.3, PfHsp90 yeast 2 -9.7, tim10-1 confirm 33.2* and tim10 confirm 38.7*.
`CCSc1nnc(-c2ccc(S(=O)(=O)NCc3cccs3)cc2)o1` gave TIM10 inh 45.2*, tim23-1 inh 46.5, V-ATPase pH -0.4, tim10-1 inh 45.0*, tim10-1 confirm 50.1* and tim10 confirm 30.2*.
COC(C/C=C\C(=O)[C@H](C)OCc1ccccc1)OC was read as TIM10 inh 42.5*, tim23-1 inh 40.6, V-ATPase pH -1.1, tim10-1 inh 44.1*, SKKanGAS inh 2.7, PfHsp90 yeast 2 4.2, tim10-1 confirm 41.5* and tim10 confirm 26.4.
For CC1CCCN(C(=O)c2ccc([N+](=O)[O-])o2)C1 (stereo not drawn) the results were TIM10 inh 45.9*, tim23-1 inh 40.9, V-ATPase pH 6.9, tim10-1 inh 56.9*, SKKanGAS inh -1.8, PfHsp90 yeast 2 2.1, tim10-1 confirm 40.2* and tim10 confirm 40.2*.
For O=Nc1c2nc3ccccc3n(O)c-2c2ccccc12 the results were TIM10 inh 75.3*, tim23-1 inh 39.8, V-ATPase pH -1.0, tim10-1 inh 83.8*, SKKanGAS inh 21.6, tim10-1 confirm 83.0* and tim10 confirm 71.3*.
`O=C(c1ccco1)N1CCN(c2ncnc3scc(-c4ccccc4)c23)CC1` gave TIM10 inh 44.3*, tim23-1 inh 28.0, V-ATPase pH 2.5, tim10-1 inh 47.4*, SKKanGAS inh 5.3, PfHsp90 yeast 2 13.0, tim10-1 confirm 42.4* and tim10 confirm -3.2.
`CC(C)(C)OC(=O)NCC12C=CC(O1)C1C(=O)N(Cc3ccccc3)C(=O)C12` (stereo not drawn) gave TIM10 inh 2.6, tim23-1 inh 10.1, V-ATPase pH 4.8, tim10-1 inh 11.7, SKKanGAS inh 1.5 and PfHsp90 yeast 2 49.5.
